{"source": "the supplement of paper PMC3334620", "note": "Whole data set: some 33,000 sequences, median “E-score (-0.5 to 0.5)” near -0.0034, cut for the highest 2% near 0.25. Many of the other results were omitted from the sample, so the highest values are more common in it than they were."}
{"molecular_target": "T1, Yap3 (UniProt P38749)", "T1 sequence": "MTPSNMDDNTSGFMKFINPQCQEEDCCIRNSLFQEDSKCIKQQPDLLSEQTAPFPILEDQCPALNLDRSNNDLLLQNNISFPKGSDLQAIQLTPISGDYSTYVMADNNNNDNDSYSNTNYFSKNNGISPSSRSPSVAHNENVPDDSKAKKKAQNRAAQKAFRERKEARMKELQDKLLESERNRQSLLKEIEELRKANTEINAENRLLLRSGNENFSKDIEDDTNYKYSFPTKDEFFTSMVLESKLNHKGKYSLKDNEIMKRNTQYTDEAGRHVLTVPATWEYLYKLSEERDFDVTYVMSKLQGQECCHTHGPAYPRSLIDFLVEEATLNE", "experiment": "PBM E-score (8-mer binding enrichment) (E-score (-0.5 to 0.5)); higher = stronger / more preferred TF binding", "conditions": "protein concentration: 100 nM; construct: GST-full length", "how_it_was_run": "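Universal all-10-mer Agilent arrays, double-stranded by primer extension on fresh or once-stripped slides, were probed with about 100-200 nM GST-tagged yeast transcription factors made by PURExpress. Fluorescent anti-GST detected bound protein, and masliner normalised the scans. E-scores from the Universal PBM Analysis Suite were given to each ungapped eight-base word pooled with its reverse complement.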"}
{"sequence": "ATTATCAG", "PBM E-score": 0.0829}
{"sequence": "ATTCACAA", "PBM E-score": 0.294}
{"sequence": "CAATAGAC", "PBM E-score": 0.111}
{"sequence": "AGTGAGTG", "PBM E-score": -0.0641}
{"sequence": "AGATTACC", "PBM E-score": 0.155}
{"sequence": "GAGTCTAA", "PBM E-score": 0.00387}
{"sequence": "ATAAACAC", "PBM E-score": 0.1}
{"sequence": "CTTACAAA", "PBM E-score": 0.19}
{"sequence": "ACTAAGAC", "PBM E-score": -0.0709}
{"sequence": "AAAACTAG", "PBM E-score": 0.021}
{"sequence": "CTTACTAA", "PBM E-score": 0.443}
{"sequence": "AATTTAAA", "PBM E-score": 0.171}
{"sequence": "CCTAATGA", "PBM E-score": 0.128}
{"sequence": "AGTATTAG", "PBM E-score": 0.327}
{"sequence": "CAACAGGG", "PBM E-score": -0.116}
{"sequence": "GGCTTGAC", "PBM E-score": 0.0242}
{"sequence": "CATGTTGA", "PBM E-score": 0.255}
{"sequence": "ACGCGTTG", "PBM E-score": -0.027}
{"sequence": "AACCATAC", "PBM E-score": 0.0832}
{"sequence": "CTACAAAA", "PBM E-score": 0.0817}
{"sequence": "ATCAGAGG", "PBM E-score": -0.132}
{"sequence": "AATAATAA", "PBM E-score": 0.308}
{"sequence": "AATCCGGA", "PBM E-score": 0.256}
{"sequence": "AAATTAGT", "PBM E-score": 0.283}
{"sequence": "CGCAATAG", "PBM E-score": 0.105}
{"sequence": "TACGAAAA", "PBM E-score": 0.144}
{"sequence": "ATCTTCTA", "PBM E-score": 0.0985}
{"sequence": "GCGAAGGA", "PBM E-score": -0.201}
{"sequence": "AATGATAT", "PBM E-score": 0.242}
{"sequence": "CTGTAACA", "PBM E-score": -0.0647}
{"sequence": "ACCCTGTA", "PBM E-score": 0.00489}
{"sequence": "AGAGACGC", "PBM E-score": 0.0051}
{"sequence": "CTGTATAA", "PBM E-score": 0.13}
{"sequence": "AAAGTACC", "PBM E-score": 0.176}
{"sequence": "GCAGATCC", "PBM E-score": 0.0102}
{"sequence": "AACCTAAA", "PBM E-score": 0.142}
{"sequence": "AAACCACC", "PBM E-score": 0.0609}
{"sequence": "AATCCTGC", "PBM E-score": 0.0275}
{"sequence": "ACGGCAAG", "PBM E-score": 0.1}
{"sequence": "ACAACATG", "PBM E-score": 0.136}
{"sequence": "GGAATCTA", "PBM E-score": 0.0443}
{"sequence": "TTTATAAA", "PBM E-score": 0.277}
{"sequence": "CTATTCTC", "PBM E-score": 0.134}
{"sequence": "GCAATTTA", "PBM E-score": 0.139}
{"sequence": "ACATTGTC", "PBM E-score": 0.261}
{"sequence": "GCCAATTA", "PBM E-score": 0.193}
{"sequence": "GACTCATC", "PBM E-score": -0.108}
{"sequence": "ACACGGAA", "PBM E-score": 0.0309}
{"sequence": "AGATTAAT", "PBM E-score": 0.194}
{"sequence": "ATTACAAT", "PBM E-score": 0.125}
{"sequence": "AGAGAAAA", "PBM E-score": 0.0508}
{"sequence": "GTTATAGA", "PBM E-score": 0.0873}
{"sequence": "CACTAATA", "PBM E-score": 0.225}
{"sequence": "AAATCCAT", "PBM E-score": 0.29}
{"sequence": "CAGTGAAC", "PBM E-score": 0.161}
{"sequence": "AAGAGTAA", "PBM E-score": 0.0872}
{"sequence": "AAAGGTAA", "PBM E-score": 0.0127}
{"sequence": "CACTCGAC", "PBM E-score": -0.0984}
{"sequence": "ACGAAGAA", "PBM E-score": 0.282}
{"sequence": "ATTACAGA", "PBM E-score": 0.11}
{"sequence": "GATATGAA", "PBM E-score": 0.214}
{"sequence": "GAAGAGCA", "PBM E-score": -0.258}
{"sequence": "CTAATCTA", "PBM E-score": 0.00845}
{"sequence": "GTAATATA", "PBM E-score": 0.354}
{"sequence": "AATCATGA", "PBM E-score": 0.275}
{"sequence": "AGATAAGG", "PBM E-score": -0.0911}
{"sequence": "AGAAGTCG", "PBM E-score": 0.0232}
{"sequence": "TCTTCAAA", "PBM E-score": 0.0414}
{"sequence": "AATATTAG", "PBM E-score": 0.239}
{"sequence": "CTTATCAC", "PBM E-score": -0.0604}
{"sequence": "ATTACCGG", "PBM E-score": -0.0144}
{"sequence": "AAAGAGGC", "PBM E-score": -0.0407}
{"sequence": "AATCCCCA", "PBM E-score": -0.0814}
{"sequence": "ATATTTAA", "PBM E-score": 0.339}
{"sequence": "CAATAACA", "PBM E-score": 0.0825}
{"sequence": "AGTCGACC", "PBM E-score": -0.0691}
{"sequence": "GGTATTTA", "PBM E-score": 0.104}
{"sequence": "TATAAATA", "PBM E-score": 0.301}
{"sequence": "ACATGTAG", "PBM E-score": 0.302}
{"sequence": "CGATGGCA", "PBM E-score": -0.145}
{"sequence": "TAATAGAA", "PBM E-score": 0.257}
{"sequence": "AATTTACA", "PBM E-score": 0.155}
{"sequence": "GCAAGTCC", "PBM E-score": -0.203}
{"sequence": "CAATATAA", "PBM E-score": 0.307}
{"sequence": "AGTTGTGG", "PBM E-score": 0.271}
{"sequence": "CTGACTAC", "PBM E-score": -0.0607}
{"sequence": "ATTTAGTC", "PBM E-score": 0.167}
{"sequence": "GGCCCACA", "PBM E-score": -0.119}
{"sequence": "AGCATTCG", "PBM E-score": -0.106}
{"sequence": "AGACATAA", "PBM E-score": 0.136}
{"sequence": "AATAGCGT", "PBM E-score": 0.195}
{"sequence": "AGGTTTGA", "PBM E-score": -0.014}
{"sequence": "AAAATGGG", "PBM E-score": -0.0559}
{"sequence": "ACAACCAC", "PBM E-score": 0.0359}
{"sequence": "CGAATATC", "PBM E-score": 0.154}
{"sequence": "CCGCAAAA", "PBM E-score": 0.076}
